Measurements from PubChem BioAssay (EPA / NIEHS).
Where “and” joins values, the source holds several entries; their conditions need not be identical. Equal entries are not always repeated. The source holds several records for some structures; these can differ, active in one and inactive in another. Calls of active or inactive are those of the source. How the source made its calls: active means hit-call score of the fitted dose curve at least 0.9, where 1 is the maximum; inactive means score below 0.9.

Assays:
[1] = BSK_CASM3C_SRB: Viability Assessment in the BioMAP Diversity Plus: CASM3C Assay (AID 2283050); settings: primary human coronary artery smooth muscle cells;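 further: total protein by SRB staining as cytotoxicity measure in parallel cultures; cells exposed to compound for 24 h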
[2] = read-out: Thrombomodulin, THBD (gene 7056); experiment: BSK_CASM3C_Thrombomodulin: BioMAP Diversity Plus: CASM3C Assay for Thrombomodulin Biomarker Activity (AID 2283051); settings: primary human coronary artery smooth muscle cells; actives raise or lower the signal;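 further: thrombomodulin protein level measured by ELISA 24 h after dosing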
[3] = read-out: Tissue Factor, F3 (gene 2152); experiment: BSK_CASM3C_TissueFactor: BioMAP Diversity Plus: CASM3C Assay for Tissue Factor Biomarker Activity (AID 2283052); settings: primary human coronary artery smooth muscle cells; actives raise or lower the signal;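 further: cell surface tissue factor protein level read by ELISA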
[4] = read-out: Interferon-gamma inducible Protein 10 (IP10), CXCL10 (gene 3627); experiment: BSK_hDFCGF_IP10: BioMAP Diversity Plus: hDFCGF Assay for Interferon-gamma inducible Protein 10 (IP10) Biomarker Activity (AID 2283053); settings: primary human foreskin fibroblasts; actives raise or lower the signal
Outline: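 Primary foreskin fibroblasts, human; 24 h compound exposure; IP-10 by ELISA; bidirectional fit vs DMSO.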

[5] = read-out: Urokinase-type plasminogen activator receptor (uPAR), PLAUR (gene 5329); experiment: BSK_CASM3C_uPAR: BioMAP Diversity Plus: CASM3C Assay for Urokinase-type plasminogen activator receptor (uPAR) Biomarker Activity (AID 2283054); settings: primary human coronary artery smooth muscle cells; actives raise or lower the signal;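 further: cell-surface uPAR protein level quantified by ELISA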
[6] = read-out: Vascular cell adhesion molecule 1 (VCAM1), VCAM1 (gene 7412); experiment: BSK_CASM3C_VCAM1: BioMAP Diversity Plus: CASM3C Assay for Vascular cell adhesion molecule 1 (VCAM1) Biomarker Activity (AID 2283055); settings: primary human coronary artery smooth muscle cells; actives raise or lower the signal;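 further: VCAM-1 protein level quantified by ELISA on the cells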
[7] = read-out: Collagen III, COL3A1 (gene 1281); experiment: BSK_hDFCGF_CollagenIII: BioMAP Diversity Plus: hDFCGF Assay for Collagen III Biomarker Activity (AID 2283056); settings: primary human foreskin fibroblasts; actives raise or lower the signal
Outline: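 ELISA readout of Collagen III in human dermal (foreskin) fibroblasts, taken 24 h post-treatment. Gain or loss relative to DMSO vehicle fitted in both directions.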

[8] = read-out: Epidermal growth factor receptor (EGFR), EGFR (gene 1956); experiment: BSK_hDFCGF_EGFR: BioMAP Diversity Plus: hDFCGF Assay for Epidermal growth factor receptor (EGFR) Biomarker Activity (AID 2283057); settings: primary human foreskin fibroblasts; actives raise or lower the signal
Outline: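 hDFCGF system, primary human foreskin fibroblasts; compound 24 h; EGFR measured by ELISA; DMSO = negative control/baseline; bidirectional fitting.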

[9] = read-out: Interleukin-8 (IL8), CXCL8 (gene 3576); experiment: BSK_hDFCGF_IL8: BioMAP Diversity Plus: hDFCGF Assay for Interleukin-8 (IL8) Biomarker Activity (AID 2283058); settings: primary human foreskin fibroblasts; actives raise or lower the signal
Outline: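 IL-8 levels read by ELISA at 24 hours after dosing human skin fibroblast cultures. Parallel SRB staining assessed overt cytotoxicity, and gain or loss of signal was fitted against DMSO control.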

[10] = BSK_hDFCGF_Proliferation: Cell Proliferation Assessment in the BioMAP Diversity Plus: hDFCGF Assay (AID 2283059); settings: primary human foreskin fibroblasts;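 further: curves fitted for both rise and fall of signal versus DMSO baseline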
Outline: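 Primary human foreskin fibroblasts, sub-confluent; […]; 10% TCA fix, 0.1% SRB stain, A560 total protein. Gain/loss fitted bidirectionally vs DMSO control.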

[11] = read-out: Macrophage colony-stimulating factor (MCSF), CSF1 (gene 1435); experiment: BSK_hDFCGF_MCSF: BioMAP Diversity Plus: hDFCGF Assay for Macrophage colony-stimulating factor (MCSF) Biomarker Activity (AID 2283060); settings: primary human foreskin fibroblasts; actives raise or lower the signal
Outline: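 M-CSF levels read by ELISA at 24 h post-dosing in human skin fibroblasts. Parallel cultures stained with SRB assessed cytotoxicity at the same time point; response fitted in both directions against the DMSO baseline.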

[12] = BSK_hDFCGF_SRB: Viability Assessment in the BioMAP Diversity Plus: hDFCGF Assay (AID 2283061); settings: primary human foreskin fibroblasts;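 further: cells exposed to compound for 24 h before the read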
Outline: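 Viability was read as total protein: after 10% TCA fixation, wells were stained with 0.1% sulforhodamine B and read at 560 nm. Primary human foreskin fibroblasts were dosed for 24 h, with bidirectional fitting versus DMSO.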

[13] = read-out: TIMP metallopeptidase inhibitor 1 (TIMP1), TIMP1 (gene 7076); experiment: BSK_hDFCGF_TIMP1: BioMAP Diversity Plus: hDFCGF Assay for TIMP metallopeptidase inhibitor 1 (TIMP1) Biomarker Activity (AID 2283062); settings: primary human foreskin fibroblasts; actives raise or lower the signal
Outline: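 TIMP-1 measured by ELISA 24 h after chemical dosing of primary human skin fibroblasts, with gain or loss fitted relative to DMSO. Parallel SRB staining (560 nm) monitored overt cytotoxicity.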

[14] = read-out: Monokine induced gamma interferon (MIG), CXCL9 (gene 4283); experiment: BSK_hDFCGF_MIG: BioMAP Diversity Plus: hDFCGF Assay for Monokine induced gamma interferon (MIG) Biomarker Activity (AID 2283063); settings: primary human foreskin fibroblasts; actives raise or lower the signal
Outline: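 Human primary foreskin fibroblasts in the hDFCGF system, exposed to test chemical for 24 h; MIG measured by ELISA. Bidirectional curve fitting against DMSO negative control as activity baseline.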

[15] = read-out: Matrix Metallopeptidase 1 (MMP1), MMP1 (gene 4312); experiment: BSK_hDFCGF_MMP1: BioMAP Diversity Plus: hDFCGF Assay for Matrix Metallopeptidase 1 (MMP1) Biomarker Activity (AID 2283064); settings: primary human foreskin fibroblasts; actives raise or lower the signal
Outline: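 Primary human foreskin fibroblasts exposed to chemicals for 24 h; MMP1 measured by ELISA. Cytotoxicity tracked by SRB staining in parallel cultures; bidirectional fit relative to DMSO.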

[16] = read-out: Vascular cell adhesion molecule 1 (VCAM1), VCAM1 (gene 7412); experiment: BSK_hDFCGF_VCAM1: BioMAP Diversity Plus: hDFCGF Assay for Vascular cell adhesion molecule 1 (VCAM1) Biomarker Activity (AID 2283065); settings: primary human foreskin fibroblasts; actives raise or lower the signal;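 on AC50: VCAM-1 protein level quantified by ELISA after 24 h chemical exposure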
Outline: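 ELISA readout of VCAM-1 on human dermal fibroblast primary cultures, 24 h after chemical exposure. Gain or loss of signal fitted in both directions against DMSO baseline.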

[17] = read-out: Plasminogen activator inhibitor-1 (PAI1), SERPINE1 (gene 5054); experiment: BSK_hDFCGF_PAI1: BioMAP Diversity Plus: hDFCGF Assay for Plasminogen activator inhibitor-1 (PAI1) Biomarker Activity (AID 2283066); settings: primary human foreskin fibroblasts; actives raise or lower the signal
Outline: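 Primary dermal fibroblasts (human foreskin), hDFCGF system; compound 24 h; PAI-1 by ELISA; bidirectional fit vs DMSO control.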

[18] = read-out: Intercellular Adhesion Molecule 1 (ICAM1), ICAM1 (gene 3383); experiment: BSK_KF3CT_ICAM1: BioMAP Diversity Plus: KF3CT Assay for Intercellular Adhesion Molecule 1 (ICAM1) Biomarker Activity (AID 2283067); settings: primary human keratinocytes with fibroblasts; actives raise or lower the signal
Outline: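 Cell-surface ICAM-1 was measured by ELISA 24 h after dosing primary human skin keratinocytes co-cultured with fibroblasts. Parallel SRB staining tracked overt cytotoxicity. Gain or loss of signal was fitted relative to DMSO.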

[19] = read-out: Interferon-gamma inducible Protein 10 (IP10), CXCL10 (gene 3627); experiment: BSK_KF3CT_IP10: BioMAP Diversity Plus: KF3CT Assay for Interferon-gamma inducible Protein 10 (IP10) Biomarker Activity (AID 2283068); settings: primary human keratinocytes with fibroblasts; actives raise or lower the signal
Outline: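 In a primary skin co-culture of keratinocytes and fibroblasts, IP-10 is quantified by ELISA at 24 h after dosing. SRB staining of parallel wells monitors overt toxicity. Curves are fitted both directions against DMSO.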

[20] = BSK_KF3CT_SRB: Viability Assessment in the BioMAP Diversity Plus: KF3CT Assay (AID 2283069); settings: primary human keratinocytes with fibroblasts;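 further: total protein by sulforhodamine B staining as a cytotoxicity measure; read 24 h after compound addition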
Outline: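 Human keratinocyte and foreskin fibroblast co-culture exposed to chemical for 24 h. Total protein measured in parallel cultures by 0.1% sulforhodamine B staining after 10% TCA fixation, read at 560 nm; bidirectional fit relative to DMSO.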

Measured: AC50

O=C(O)C(F)(F)C(F)(F)C(F)(F)F
inactive: all assays above

O=C(O)C=C(C(F)(F)F)C(F)(F)F
inactive: [1] | [2] | [3] | [4] | [5] | [7] | [8] | [9] | [10] | [11] | [12] | [13] | [14] | [15] | [17] | [18] | [19] | [20]
active: [6] 12.5 µM and 5.23 µM | [10] 21.9 µM | [13] 0.967 µM | [16] 13.1 µM and 22.2 µM | [17] 22.6 µM

O=C(Cl)C(F)(F)C(F)(F)C(F)(F)C(F)(F)C(F)(F)C(F)(F)C(F)(F)C(F)(F)F
active: [4] 24.8 µM and 36.7 µM and 32.9 µM | [6] 30 µM | [8] 6.36 µM and 13.7 µM | [10] 49.7 µM and 49.4 µM and 49.5 µM | [12] 8.08 µM and 15.7 µM and 10.9 µM | [14] 21.7 µM and 44.1 µM and 30 µM | [16] 50.4 µM and 47.9 µM and 47 µM | [17] 47.5 µM and 48.5 µM and 54.6 µM | [19] 20.3 µM and 30 µM
inactive: [1] | [2] | [3] | [5] | [6] | [7] | [8] | [9] | [11] | [13] | [15] | [18] | [19] | [20]

O=C(CC(=O)C(F)(F)C(F)(F)F)C(F)(F)F
inactive: all assays above
